# Assay results as given in PubChem BioAssay AID686979 (National Center for Advancing Translational Sciences (NCATS), 2013).
# About 50,000 (12%) of roughly 420,000 compounds were called active. Roughly 26% stayed inconclusive and do not appear here. The list comes from a sample in which actives are over-represented; it also holds similar structures and randomly drawn compounds. Values without a mark were called inactive. Calls come from the whole dose curve; as a rule, active = well fitted inhibition curve with a large enough effect; inconclusive = small, poorly fitted or top-dose-only effect; inactive = flat fitted curve, though single readings scatter.
# Test: qHTS for Inhibitors of human tyrosyl-DNA phosphodiesterase 1 (TDP1): qHTS in cells in presence of CPT; note: nearly all actives have a fitted effect of over 55% in size
# Settings: chicken DT40 Tdp1-/-;hTDP1 cells + 20 nM CPT, ATP luminescence, 48 h; series mostly up to 46.2 µM; activity change, negative = growth inhibition: at the top concentration
# Method in brief: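 Chicken DT40 Tdp1-/- cells stably complemented with human TDP1 were seeded at 400 cells/well in medium containing 20 nM camptothecin, exposed to pin-transferred compounds, and grown at 37 °C for at least 48 hr. Viability was read as ATP luminescence.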
# % is set by controls: 0 for no effect and ±100 for the full control effect; potency is the fitted concentration of half-maximal effect.
Structure (SMILES),"activity change, negative = growth inhibition",Potency
COc1ccc(CC(=O)Nc2nnc3n2CCS3)cc1OC,-12.5%,
Cn1c(SCC(=O)C(C)(C)C)nnc1-c1ccccn1,-0.85%,
N#CCCN(C(=O)COC(=O)c1ccc(S(=O)(=O)N2CCCCCC2)cc1)c1ccccc1,-22.3%,
CCc1nn(CC(=O)NCC(C)c2ccccc2)c(=O)c2cc3occc3n12 (stereo not drawn),-15.7%,
COc1ccccc1NC(=O)COC(=O)c1ccccc1SCC(=O)N1CCCC1,-18.2%,
COc1cccc(N2CC(C(=O)Nc3c(C)cccc3C)CC2=O)c1 (stereo not drawn),3.32%,
COc1ccc2[nH]c3c(=O)n(Cc4ccco4)cnc3c2c1,-2.12%,
COc1ccccc1/C=C/C=N/n1c(-c2ccc(Cl)cc2Cl)n[nH]c1=S,-20.8%,
O=C(Nc1ccccc1Cl)/C(Cl)=C(\Cl)S(=O)c1ccccc1 (stereo not drawn),,0.164 µM (active)
O=C1NC[C@H](CCCCN2C[C@H](Cc3ccc(O)cc3)N(CCc3ccccc3)C(=O)C2=O)N(CCc2ccccc2)C1=O,6.06%,
CCOC(=O)c1ccccc1NC(=O)CCc1c(C)nc2c(c1C)c(=O)n(C)c(=O)n2C,11.4%,
C=CCNc1cnn(-c2ccc(C)cc2)c(=O)c1Cl,7.55%,
COc1ccc2oc(N)nc2c1,0.744%,
CC(=O)c1ccc(NC(c2ccc(F)cc2)c2nnc(-c3ccccc3)o2)cc1 (stereo not drawn),,9.2 µM (active)
Cc1cc(C)cc(NC(=O)NC2CCN(CC(=O)Nc3cccc(Cl)c3C)CC2)c1,-18%,
O=C(O)CCCCC(=O)O,-0.525%,
Cc1cccc(NC(c2cccc(F)c2)c2ccc3ccc(C)nc3c2O)n1 (stereo not drawn),,8.2 µM (active)
Cc1nnc(NC(=O)c2ccc3nccnc3c2)s1,-17.6%,
CCOC(=O)Cn1c(-c2cccnc2Cl)nc2ccccc21,0.835%,
Cc1cccc(C)c1OCCN1CCOCC1,0.496%,
CCc1nc2cccnc2n1-c1ccc(C(=O)O)cc1,3.09%,
Cc1ccc(NC(=O)CCNC(=O)c2ccc([N+](=O)[O-])cc2)cc1S(=O)(=O)N1CCOCC1,-17.7%,
CC(=O)N1CCN(CC(c2ccccc2)c2ccccc2)CC1,-27.6%,
CC(=O)NC(Cc1ccccc1)C(=O)NC1CCN(c2ncccc2[N+](=O)[O-])CC1 (stereo not drawn),5.47%,
O=C(Nn1c(-c2ccccc2)nc2ccccc2c1=O)c1ccc([N+](=O)[O-])cc1,-5.8%,
CN(C(=O)c1cccc([N+](=O)[O-])c1)c1ccccc1C(=O)NCc1ccccc1,2.21%,

Structure (SMILES),"activity change, negative = growth inhibition",Potency
COc1ccc(C(=O)CSc2nnc(NC(=O)C3CC(=O)N(c4cccc(OC)c4)C3)s2)cc1 (stereo not drawn),-23.9%,
CSc1ccc(CN2CCC2(C)C(=O)NCc2ccccc2Br)cc1 (stereo not drawn),,18.4 µM (active)
CC[C@@]12C(=O)N(c3ccccc3)C(=O)N1[C@H](c1ccc(Br)cc1)[C@@H]1C(=O)N(C(C)(C)C)C(=O)[C@@H]12,,16.4 µM (active)
CCOc1ccc(N/C=C/C(=O)c2ccccc2)cc1,-25.2%,
Cc1ccc(-n2c(SCC(=O)NCCC3=CCCCC3)nc3n[nH]c(C)c3c2=N)cc1Cl,,11.6 µM (active)
Cc1occc(=O)c1OCc1ccc(F)cc1,13.4%,
CCOC(=O)C1CCc2nc3ccccc3c(=O)n21 (stereo not drawn),-5.68%,
CC(C)C[C@H](CO)Nc1nc(N(C)c2cccc(Cl)c2)c2ncn(C(C)C)c2n1,,16.4 µM (active)
O=[N+]([O-])c1cc(S(=O)(=O)Nc2cccc(Cl)c2)ccc1N=Nc1c(O)[nH]c2ccccc12,,20.6 µM (active)
CC1=C(C)CC2C(=O)N(c3cccc4ccccc34)C(=O)C2C1 (stereo not drawn),,18.4 µM (active)
COc1ccc(-c2nnc(SC(C)C(=O)NC3CC3)o2)cc1 (stereo not drawn),-0.623%,
COc1ccc(OC)c(CNC(=O)C2CCCN(c3nc4ccccc4o3)C2)c1 (stereo not drawn),-4.53%,
CC(C)Cc1nnc(NC(=O)CN2C(=O)NC3(CCCCC3)C2=O)s1,-7.33%,
COc1ccc(-c2cc(C(F)(F)F)n3nc(C(=O)N4CCOCC4)c(Cl)c3n2)cc1,,16.4 µM (active)
CCCC(=O)Nc1ccc2c(c1)nc1n2CCSC1,-0.992%,
CC(=O)Nc1ccc(NC(=O)CS(=O)(=O)c2cn(CC(=O)N3CCCCC3)c3ccccc23)cc1,-10.5%,
COc1cc(OC)c(NC(=O)C2CCCN2C(=O)OCc2ccccc2)cc1Cl (stereo not drawn),-5.29%,
Cc1ccc(S(=O)(=O)N2CCN(C)CC2)cc1,18.1%,
O=c1c2ccccc2nc2n1C(CSCc1cccc(C(F)(F)F)c1)CS2 (stereo not drawn),,3.66 µM (active)
COc1cc2c(=O)c(S(=O)(=O)c3ccc(C(C)C)cc3)cn(Cc3ccccc3C)c2cc1OC,,6.51 µM (active)
COCCn1cnc2c1c(=O)n(Cc1ccc(Br)cc1)c(=O)n2Cc1ccccc1,0.0958%,
CN(CC(=O)Nc1cccc(F)c1)CC(=O)Nc1cccc([N+](=O)[O-])c1,-27.1%,
CCN(CC)C(=O)c1nc[nH]c1C(=O)N(C)Cc1ccccc1,4.56%,
CC(c1ccco1)N(C(=O)c1ccc(S(=O)(=O)N2CCCCC2)cc1)c1ccccn1 (stereo not drawn),-17.2%,
COc1cccc(-c2cc(NC(C)=O)c3ncc(-c4cccc(C(C)=O)c4)n3c2)c1,,23.1 µM (active)
O=C(Nc1cc(Cl)cc(Cl)c1)c1ccc2c(c1)N(Cc1cccc(Cl)c1)C(=O)c1ccccc1S2=O (stereo not drawn),,3.66 µM (active)

Structure (SMILES),"activity change, negative = growth inhibition",Potency
Cc1c(C(=O)N2CCOCC2)[nH]c2ccc(OCc3ccccc3)cc12,-21.9%,
Cc1cccc(NC(=O)Cn2cc(C(=O)c3ccco3)c3ccccc32)c1,,18.4 µM (active)
COc1cc(OC)cc(C(=O)N[C@H](C(=O)OCC(=O)NC(C)c2ccccc2)C(C)C)c1 (stereo partly drawn),-11.1%,
O=C(Cc1cccs1)NCc1cccc(C(F)(F)F)c1,-2.51%,
COc1cccc(N2CC(NC(=O)/C=C\c3ccccc3)CC2=O)c1 (stereo not drawn),-23.1%,
Cc1ccc(-c2ccc(=O)n(CC(=O)NCCCN3CCCCC3)n2)cc1,-0.122%,
CCCN(c1ccc(C)cc1)c1nc(=O)c2cccnc2s1,-29.5%,
COc1ccc(C(=O)N(C)CC(O)c2ccccc2)cc1OC1CCN(C(C)=O)CC1 (stereo not drawn),-3.18%,
Cc1ccc(-n2c(CNc3ccc(F)cc3)nnc2SCC(=O)N2CCOCC2)cc1,-2.74%,
CCCCC1S/C(=N/N=C/c2cccs2)NC1=O (stereo not drawn),-15.9%,
COCCn1c(N)c(N(Cc2ccccc2)C(=O)C2CCCCC2)c(=O)[nH]c1=O,2.65%,
Cc1ccc(N2C(=O)CN=C2Nc2nc(C)cc(C)n2)cc1,-2.45%,
CCOC(=O)C1=C(C)N(C[C@@H]2CC[C@@H](Cc3ccc(-c4ccccc4)cc3)O2)C(=O)NC1c1ccc([N+](=O)[O-])cc1 (stereo partly drawn),,23.1 µM (active)
CNC(=O)CN1C(=O)NC(c2ccccc2)(c2ccccc2)C1=O,-0.402%,
O=C(Nc1cccc(C(F)(F)F)c1)c1cnccn1,0.881%,
O=C(N/N=C/c1c(Cl)[nH]c2ccccc12)c1sc2ccccc2c1Cl,,23.1 µM (active)
Cc1noc(C)c1S(=O)(=O)N(C)C[C@H]1Oc2c(NC(=O)Nc3ccc4c(c3)OCO4)cccc2C(=O)N([C@H](C)CO)C[C@@H]1C,-4.03%,
O=C(NCc1ccc2c(c1)OCO2)c1cc(F)c(F)cc1Cl,21.1%,
COc1ccc2c(CN3CCN(S(=O)(=O)c4cccs4)CC3)cc(=O)oc2c1,-24.3%,
CCOc1ccc(/C=N\NC(=O)c2c(C)nc3cc(C)ccn23)cc1,2%,
COc1ccc(C2=NN(C(=O)c3cccnc3)C(c3ccccc3)C2)cc1 (stereo not drawn),-8.32%,
COc1ccc(OC(C)C(=O)Nc2cccnc2)cc1 (stereo not drawn),-18.3%,
Brc1ccc(/C=N/N2CCN(C3c4ccccc4-c4ccccc43)CC2)s1,-7.72%,
CC1CCCCN1CCCNc1ccc(C(CC(N)=O)NC(=O)c2ccccc2)cc1[N+](=O)[O-] (stereo not drawn),8.16%,
CSc1ccc(/C=C2\NC(=O)NC2=O)cc1,-13.4%,
CCCn1nnnc1NCc1ccc(CC)cc1,-1.3%,
